This passage reports Potency results from PubChem BioAssay (NCATS).

Records with an inconclusive call do not appear. The source made the active and inactive calls. The call rests on the fitted dose curve; in most records, active means well fitted cell-killing curve with a large enough effect; inconclusive means small, poorly fitted or top-dose-only effect, or effect the other way; inactive means no such curve, though single readings can be large or run the other way.
Potency means the concentration at half of the fitted maximal effect.

A short description of this assay: Quantitative High-Throughput drug screen in 47 multiple myeloma cell lines against the NCATS MIPE library collection: Karpas417_ECACC cell viability assay (AID 1918961). The conditions noted are these: Karpas417 myeloma viability, CellTiter-Glo ATP luminescence, 48 h; viability (% of DMSO): at 45.8 µM (top of the series). From the text:
PI: Beverly A. Mock Ph.D.
Laboratory of Cancer Biology and Genetics,
Center for Cancer Research, National Cancer Institute,
National Institute of Health, Bethesda, Maryland
Drug resistance and disease progression are common in multiple myeloma (MM) patients, underscoring the need for new therapeutic combinations. […] We hypothesized that effective combinations would reduce MYC expression and enhance p16 activity. […] These preclinical data identify potentially useful drug combinations for evaluation in drug-resistant MM and reveal potential mechanisms of combined drug sensitivity.
Described herein is the primary MIPE qHTS used to cherrypick compounds. Validated compounds were then further tested for potential synergistic activiy.
[1] Peat TJ, Gaikwad SM, Dubois W, Gyabaah-Kessie N, Zhang S, Gorjifard S, Phyo Z, Andres M, Hughitt VK, Simpson RM, Miller MA, Girvin AT, Taylor A, Williams D, D'Antonio N, Zhang Y, Rajagopalan A, Flietner E, Wilson K, Zhang X, Shinn P, Klumpp-Thomas C, McKnight C, Itkin Z, Chen L, Kazandijian D, Zhang J, Michalowski AM, Simmons JK, Keats J, Thomas CJ, Mock BA. Drug combinations identified by high-throughput screening promote cell cycle transition and upregulate Smad pathways in myeloma. Cancer Lett. 2023 Aug 1;568:216284. doi: 10.1016/j.canlet.2023.216284. Epub 2023 Jun 24. PMID: 37356470; PMCID: PMC10408729.
SEQUENCE No. (e.g., 1, 2, 3, etc.); […] (e.g., Cells, Incubation, Reagent, etc.); VALUE and DESCRIPTION.
1; Cells; 5 uL; white, solid bottom 1536-well Greiner assay plate.
2; Compounds; 23 nL; Kalypsis pin tool (Wako USA) equipped with a 1536-well pin head to transfer to the assay plates.
3; Incubation; 48 hours; 37C incubation.
4; Reagent;5uL; CellTiter Glo (Promega).
5; Detector; 425V; Luminescence; Viewlux PerkinElmer.
NOTES (numbers refer to Sequence numbers above)
1. The cell-based screening methods employed in this study were like those previously published. Briefly, the corresponding myeloma cell lines were screened in 1,536-well plates with 500 cells, 5-uL per well for inhibition of cell viability (assessed by measuring ATP levels with CellTiterGlo).
2. NCATS MIPE 4.0 library of approved and investigational drugs were added using the Kalypsis pin tool. Wells treated with DMSO only for 100% viability and media only wells for 0% viability were used as controls.
3. The assay plates were covered and incubated for 48 hours in a 37C, 5% CO2 incubator with controlled humidity.
4. After 48 hours, CellTilter-GloTM luminescent substrate mix (Promega) reagent was added to the assay plate and plates we incubated for 5 min at room temperature.
5. Signal was measured as median relative luminescence units on a ViewLux (PerkinElmer) multiplate reader.
[1] Heske CM, Davis MI, Baumgart JT, Wilson K, Gormally MV, Chen L, Zhang X, Ceribelli M, Duveau DY, Guha R, Ferrer M, Arnaldez FI, Ji J, Tran HL, Zhang Y, Mendoza A, Helman LJ, Thomas CJ. Matrix Screen Identifies Synergistic Combination of PARP Inhibitors and Nicotinamide Phosphoribosyltransferase (NAMPT) Inhibitors in Ewing Sarcoma. Clin Cancer Res. 2017 Dec 1;23(23):7301-7311. doi: 10.1158/1078-0432.CCR-17-1121. Epub 2017 Sep 12. PMID: 28899971; PMCID: PMC6636827.
(Cellular ATP, detected with luciferase, serves as a proxy for viable cell number.)
Take `CSc1cccc(Nc2ncc3cc(-c4c(Cl)cccc4Cl)c(=O)n(C)c3n2)c1`: the Potency is 26.4 nM (active).

For the compound `Cc1cn([C@@H]2C[C@@H](O)[C@H](CO)O2)c(=O)[nH]c1=O`, the Potency entry is “inactive”.

Consider `Cc1cccc(-c2[nH]c(C(C)(C)C)nc2-c2ccc3c(c2)OCO3)n1`, for which the Potency was 1660 nM (active).

`O=C(Nc1ncc(SCCN2CCCC2)s1)[C@]1(c2ccc(S(=O)(=O)C3CC3)cc2)C[C@@H]1C1CCCCC1`: the Potency is 10500 nM (active).

In the case of `CC(C)C[C@@H](N)[C@H](O)C(=O)N[C@H](C(=O)N[C@H](C(=O)N[C@@H](CC(=O)O)C(=O)O)C(C)C)C(C)C`, the Potency entry is “inactive”.

Consider `CN1CC(=O)N2C(Cc3c([nH]c4ccccc34)[C@H]2c2ccc3c(c2)OCO3)C1=O` (stereo not given in full), for which the Potency entry is “inactive”.

With `Cc1cccc(Nc2nc(N[C@@H]3CCCC[C@H]3N)ncc2C(N)=O)c1`, the Potency is 3720 nM (active).

With `CCC=CC[C@H]1C(=O)CC[C@@H]1CC(=O)OC`, the Potency result is “inactive”.

As for `Cc1c(-c2cccc3c(CCCOc4cccc5ccccc45)c(C(=O)O)n(Cc4cccnc4)c23)c(COc2ccc(N3CCN([S+](=O)([O-])N(C)C)CC3)cc2)nn1C`, the Potency result is “inactive”.

Turning to `O=S(=O)(NCCNCC=Cc1ccc(Br)cc1)c1cccc2cnccc12`, the Potency was 1320 nM (active).

Consider `O=C1CCCC(=O)C1C(=O)c1ccc(C(F)(F)F)cc1[N+](=O)[O-]`, for which the Potency entry was “inactive”.

With `O=c1[nH]c(=O)n([C@H]2C[C@@H](O)[C@@H](CO)O2)cc1I`, the Potency entry was “inactive”.

As for `O=C(CCCN1CCN(c2ccc(F)cc2)CC1)NC1c2ccccc2CSc2ccccc21` (stereo not given), the Potency was 8330 nM (active).

Regarding `CCN(CCO)CCCOc1ccc2c(Nc3cc(CC(=O)Nc4cccc(F)c4)[nH]n3)ncnc2c1`, the Potency is 469 nM (active).

`COC(=O)N1CCN(Cc2cccc(NC(=O)Nc3ccc(C)nc3)c2F)CC1`: the Potency was 4.7 nM (active).

For the compound `Cc1ccc(NC(=O)Nc2cc(C(F)(F)F)ccc2F)cc1Nc1ccc2c(c1)NC(=O)C2=Cc1ccc[nH]1`, the Potency was 2090 nM (active).

In the case of `Cc1cc(CS(=O)(=O)c2ccccc2)cc(OCc2ccc(CN3CCC[C@H]3CO)cc2)c1`, the Potency is 3720 nM (active).

As to `CC(C)CNc1ccnc(NCc2csc(-c3ccccc3)n2)n1`, the Potency was 16600 nM (active).

Consider `O=C(O)CCNc1cc(N2CCc3ccccc3CC2)nc(-c2ccccn2)n1`, for which the Potency result is “inactive”.

Regarding `N#CC(=C1Nc2ccccc2S1)c1ccnc(OCc2ccc(CN3CCOCC3)cc2)n1`, the Potency was 5.9 nM (active).

As to `O=C(CC12CC3CC(CC(C3)C1)C2)Nc1cccc2nc(NCCNCCO)ccc12`, the Potency is 1480 nM (active).

As to `CN(C)CC[C@H](CSc1ccccc1)Nc1ccc(S(=O)(=O)NC(=O)c2ccc(N3CCN(Cc4ccccc4-c4ccc(Cl)cc4)CC3)cc2)cc1[N+](=O)[O-]`, the Potency is 93.5 nM (active).

For the compound `C[C@@]1(c2cc(-c3cncnc3)c(F)cc2F)CCSC(N)=N1`, the Potency is 83.3 nM (active).

Regarding `CN(C)CCOc1ccc(C(=C(CCCl)c2ccccc2)c2ccccc2)cc1`, the Potency entry was “inactive”.

As to `CCNC(=O)CCCC=CC[C@@H]1[C@H](C=CC(O)CCc2ccccc2)[C@@H](O)C[C@@H]1O` (stereo not given in full), the Potency entry is “inactive”.

As to `N#CC1(c2cccc(C(=O)Nc3cc(Oc4ccc5nc(NC(=O)C6CC6)sc5n4)ccc3F)c2Cl)CC1`, the Potency is 187 nM (active).

For `CC(C)[C@H](O)C(=O)N[C@@H](C)C(=O)N[C@@H]1C(=O)N(C)CCc2ccccc21`, the Potency was 2.1 nM (active).

In the case of `C=CC[N+]1([C@H]2C[C@H]3[C@@H]4CC[C@H]5C[C@H](O)[C@@H](N6CCOCC6)C[C@]5(C)[C@@H]4CC[C@]3(C)[C@H]2OC(C)=O)CCCC1`, the Potency result is “inactive”.

Consider `CN(C)CCOc1ccc(-c2nc(-c3ccc4c(c3)CCC4=NO)c(-c3ccncc3)[nH]2)cc1`, for which the Potency is 9350 nM (active).

Consider `CC1(C)[C@H]2CC[C@]3(C)[C@@H](C(=O)C=C4[C@@H]5C[C@@](C)(C(=O)O)CC[C@]5(C)CC[C@]43C)[C@@]2(C)CC[C@@H]1O`, for which the Potency result was “inactive”.

Take `Cc1c(C(=O)Nc2ccc(N3C[C@@H](C)O[C@@H](C)C3)nc2)cccc1-c1ccc(OC(F)(F)F)cc1`: the Potency was 1660 nM (active).

With `OC[C@H]1O[C@@H](O[C@H]2[C@@H](O)[C@@](O)(CO)O[C@@H]2CO)[C@H](O)[C@@H](O)[C@@H]1O`, the Potency entry is “inactive”.

On to `CN(C(Cc1ccc(OS(=O)(=O)c2cccc3cnccc23)cc1)C(=O)N1CCN(c2ccccc2)CC1)S(=O)(=O)c1cccc2cnccc12` (stereo not given), for which the Potency was 4180 nM (active).

On to `CC(C)(C)c1nc(-c2cccc(NS(=O)(=O)c3c(F)cccc3F)c2F)c(-c2ccnc(N)n2)s1`, for which the Potency was 5900 nM (active).

Turning to `CNC(=O)c1cc(Oc2ccc(NC(=O)Nc3ccc(Cl)c(C(F)(F)F)c3)c(F)c2)ccn1`, the Potency is 4690 nM (active).

Consider `CNC(=O)[C@H](CC1=CN=C2C=CCC=C12)NC(=O)[C@@H](CC(=O)NO)CC(C)C`, for which the Potency was 20.9 nM (active).

As for `Cn1c(=O)c(-c2c(Cl)cccc2Cl)cc2cnc(Nc3cccc(C(=O)O)c3)nc21`, the Potency is 59 nM (active).

Turning to `CC(NCCc1ccc(O)cc1)C(O)c1ccc(O)cc1` (stereo not given), the Potency entry was “inactive”.

For the compound `COC(=O)Nc1ccc(-c2nc(N3CCOCC3)c3cnn(C4CCN(C(=O)OC)CC4)c3n2)cc1`, the Potency was 59 nM (active).

`C[C@@H]1C[C@H]2[C@@H]3CCC4=CC(=O)C=C[C@]4(C)[C@@]3(F)[C@@H](O)C[C@]2(C)[C@@]1(O)C(=O)CO`: the Potency was 41.8 nM (active).
